Bioassay records as filed in PubChem BioAssay.
PME-1 inh: PME-1 inhibitors via competitive probe labeling, primary screen, biochemical, fluorescence polarization, FP-Rh probe, HTS; Protein phosphatase methylesterase 1 (Homo sapiens), Q9Y570; recombinant PME-1; inhibition, % at 5.9 µM; 320,000 compounds, 0.53% hits;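 active means inhibition above the campaign mean of all compounds plus 3 SD, cut at about 26% in these data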;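 further: competitive labeling of PME-1 active site by serine hydrolase directed probe; inhibitors block probe labeling so polarization falls and inhibition rises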
PAFAH1B3 FP inh: PAFAH1B3 enzyme inhibitors, primary screen, biochemical, fluorescence polarization, human. 340,000 compounds, 0.28% hits. recombinant PAFAH1B3, FP-rhodamine probe. Platelet-activating factor acetylhydrolase IB subunit alpha1 (Homo sapiens), Q15102. inhibition, % at 3.39 µM;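 active means inhibition above the screen-wide average of all tested compounds plus 3 SD, cut at about 25% in these data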
PAFAH1B2 inh: PAFAH1B2 enzyme inhibitors, primary screen, biochemical, fluorescence polarization, human; 340,000 compounds, 1.2% hits; inhibition, % at 3.39 µM; recombinant PAFAH1B2, FP-rhodamine activity probe;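 active means inhibition above the mean of all tested compounds plus 3 SD, cut at about 24% in these data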
PAFAH2 FP inh: PAFAH2 enzyme inhibitors, primary screen, biochemical, fluorescence polarization, human; inhibition, % at 3.39 µM; 340,000 compounds, 0.99% hits; recombinant PAFAH2, FP-rhodamine activity probe; Platelet-activating factor acetylhydrolase 2, cytoplasmic (Homo sapiens), Q99487;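 active means inhibition above the mean over all tested compounds plus 3 SD, cut at about 30% in these data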;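 further: inhibitors block probe labeling of enzyme so polarization drops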
Fam108B inh: mouse Fam108B serine hydrolase inhibitors, primary screen, counter-screen for RBBP9 inhibitor project, biochemical, fluorescence polarization | recombinant Fam108B, FP-Rh probe fluorescence polarization | inhibition, % at 9.51 µM | 300,000 compounds, 0.33% hits | AID 1947, 2009;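 active means inhibition above the screen mean inhibition plus 3 SD, computed separately per campaign, cut at about 18% in these data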;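 further: inhibitors lower polarization as less probe binds the enzyme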
pPAFAH FP inh: pPAFAH enzyme inhibitors, primary screen, biochemical, fluorescence polarization, human; Platelet-activating factor acetylhydrolase (Homo sapiens), Q13093; recombinant pPAFAH, FP-rhodamine probe fluorescence polarization; inhibition, % at 3.39 µM; 330,000 compounds, 1.5% hits; AID 463082, 2010;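 active means inhibition above the mean inhibition across the screen plus 3 SD, cut at about 25% in these data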;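 further: inhibitors block binding of the rhodamine activity-based probe so polarization drops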
Target sequence (Q13093 whole entry, looked up): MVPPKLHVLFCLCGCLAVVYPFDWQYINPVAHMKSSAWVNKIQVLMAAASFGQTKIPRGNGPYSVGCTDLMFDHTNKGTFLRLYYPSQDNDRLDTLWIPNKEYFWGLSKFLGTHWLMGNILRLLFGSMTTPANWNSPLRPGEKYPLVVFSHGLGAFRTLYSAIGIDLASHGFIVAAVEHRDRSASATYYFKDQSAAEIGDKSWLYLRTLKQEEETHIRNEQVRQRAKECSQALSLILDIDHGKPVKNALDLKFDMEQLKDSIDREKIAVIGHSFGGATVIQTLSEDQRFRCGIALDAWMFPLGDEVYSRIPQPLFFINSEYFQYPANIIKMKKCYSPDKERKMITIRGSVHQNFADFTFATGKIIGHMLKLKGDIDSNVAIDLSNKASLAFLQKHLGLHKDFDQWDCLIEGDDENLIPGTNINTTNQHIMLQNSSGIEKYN
Hits are given with their value; – = inactive; · = no result shown. Sampled rows, rich in hits. Any-hit rate of the full collection: about 2.9%.

SMILES	PME-1 inh	PAFAH1B3 FP inh	PAFAH1B2 inh	PAFAH2 FP inh	Fam108B inh	pPAFAH FP inh
COc1ccccc1NC(=S)NCCSc1ccc(Cl)cc1	–	–	–	–	–	–
Cc1ccc(C2=NC(=O)/C(=C/c3cc(O)c(O)c(Br)c3)S2)cc1	·	48	37	78	·	·
Cc1cc(-c2ccccc2)nc2c(Br)c(C(=O)O)nn12	–	·	·	·	–	–
CCc1cc(=O)oc2cc(C)cc(OCC(=O)NC(Cc3ccc(Cl)cc3)C(=O)O)c12 (stereo not drawn)	–	–	25	–	–	–
Cc1ccc2sc(NNC(=O)c3cc(=O)c4ccccc4o3)nc2c1C	46	–	–	–	–	–
COc1ccc(Cn2nnnc2CN(Cc2cc3cc(C)ccc3[nH]c2=O)C2CCCC2)cc1	–	–	26	–	–	–
COc1ccc(N2CCN(S(=O)(=O)c3ccc4c(c3)CC(C)N4C(=O)C3CC3)CC2)cc1 (stereo not drawn)	–	–	–	–	–	–
CC(=O)N1CCCc2cc(S(=O)(=O)CCC(=O)Nc3cccc(C)c3C)ccc21	–	–	–	–	–	–
CC#CCN1c2ccccc2[C@]23C[C@@H](C(=O)OC)N(C(=O)c4cc(C)oc4C)C2=NC(C(=O)OC)=C(C(=O)OC)[C@H]13	28	–	–	–	–	–
COc1ccc(-n2c(C)nnc2SCC(=O)NC2CC2)cc1	–	–	–	–	–	–
CCN(CC)CCCNC(=O)c1sc2nc(-c3ccc(F)cc3)cn2c1C	–	–	–	–	–	–
O=C1SC(SCc2ccccc2)=N/C1=C\c1ccco1	–	–	–	–	–	33
Cc1ccc(C)c(NC(=O)C2CC(=O)N(C3CCCCC3)C2)c1 (stereo not drawn)	–	–	–	–	–	–
C=C1C[C@]23C[C@@]1(O)CC[C@H]2[C@@]12C=C[C@H](O)[C@@](C)(C(=O)O1)[C@H]2[C@@H]3C(=O)O	–	–	–	–	–	–
CCOC(=O)/C(=N\Nc1ccccc1)c1csc(Nc2ccc(C)cc2)n1	–	–	–	–	–	–
O=C(COC(=O)CNC(=O)c1ccc(Cl)cc1Cl)Nc1cccc(S(=O)(=O)N2CCCC2)c1	–	–	–	–	–	30
Cc1ccc(CCNS(=O)(=O)c2ccc(C)cc2)cc1	–	–	26	–	–	–
Cc1ccc(NC(=O)COC(=O)CN2C(=O)C3CCCCC3C2=O)cc1S(=O)(=O)N1CCOCC1 (stereo not drawn)	–	–	–	–	–	–
CN(C)c1ccc(N=Cc2ccco2)cc1	–	–	–	–	–	28
Cc1cc2cc(CNC(=S)NCc3ccccc3)ccc2n1C	–	–	–	–	–	–
O=C(Nc1ncccc1O)c1cccc(S(=O)(=O)N2CCCc3ccccc32)c1	–	–	–	–	–	–
CC(C)CNC(=O)C1Nc2ccccc2C2C=CCC12 (stereo not drawn)	–	–	–	–	–	–
Cc1cc(C)cc(N(CCC#N)C(=O)COC(=O)CNC(=O)c2sc3ccccc3c2Cl)c1	–	–	–	–	–	–
Cc1onc(-c2ccc(Cl)cc2)c1-c1ccnc(SCC(=O)Nc2ccc(C(C)C)cc2)n1	–	–	30	–	–	–
Fc1ccc(NC(=S)Nc2cccc(Cl)c2)cc1	–	–	–	–	–	–
SMILES	PME-1 inh	PAFAH1B3 FP inh	PAFAH1B2 inh	PAFAH2 FP inh	Fam108B inh	pPAFAH FP inh
CCOc1ccc(NS(=O)(=O)c2ccc(C(=O)N(C)CC(=O)Nc3ccc(C)cc3)cc2)cc1	–	–	–	–	–	33
CNC(=O)c1c(NC(=O)c2ccc(S(=O)(=O)N3CCCC3)cc2)sc2c1CCN(C(C)C)C2	34	·	·	·	–	–
COc1ccccc1-c1cnnc(N/N=C/c2ccc(-c3cccc(Br)c3)o2)n1	–	–	–	–	–	–
O=C(NC(=S)NCc1ccccc1Cl)c1cccs1	·	–	–	–	·	27
CC(=O)NCCC(=O)Nc1ncc(S(=O)(=O)c2ccc([N+](=O)[O-])cc2)s1	–	–	26	–	–	–
OCC1CCCCN1C(=S)Nc1ccc(Cl)cc1Cl (stereo not drawn)	–	–	–	–	–	–
Cc1noc(C)c1C(c1ccccc1)c1ccccc1	–	–	29	–	–	–
S=C(Nc1ccc(Cl)c(Cl)c1)NC1CCCCC1	–	–	–	–	–	–
CC(C)CC1=C/C(=C/c2ccc(-c3ccccc3)o2)C(=O)O1	–	–	–	–	–	29
CCOc1ccc(NC(=O)CN(C)C(=O)CC2CC3CCC2C3)cc1OCC (stereo not drawn)	–	–	–	–	–	–
c1ccc(C2Nc3cccc4cccc(c34)N2)cc1	–	–	–	–	–	–
Brc1ccc(N=NNc2ccccc2)cc1	33	–	–	–	–	–
Cc1n[nH]c(C)c1N1C(=O)c2cccc3cc(Br)cc(c23)C1=O	–	–	–	–	–	–
COc1ccccc1CN1CC(C(=O)N(C)Cc2ccc(C)o2)CCC1=O (stereo not drawn)	–	–	–	–	–	–
CNC(=S)NNC(=O)c1ccc(=O)n(Cc2cccc(C(F)(F)F)c2)c1	–	·	·	·	–	–
CC(=O)NNC(=O)c1sc(=S)n2c1[nH]c(=O)c1sccc12	–	–	–	–	–	33
O=C(O)c1cc(NN=Nc2cccc([N+](=O)[O-])c2)cc([N+](=O)[O-])c1	–	–	–	–	–	27
CCCCn1cnc2c(SCc3ccccc3Cl)nc(N)nc21	·	–	–	–	·	·
O=C(OCCN=C1NS(=O)(=O)c2ccccc21)c1ccccc1F	–	–	–	–	–	–
COc1ccc(CCn2c(-c3ccc(C(C)(C)C)cc3)n[nH]c2=S)cc1OC	–	–	25	–	–	–
O=C(CSc1nnnn1-c1ccc(F)cc1)c1ccc(O)c(O)c1	–	–	–	–	–	31
CSCC[C@H](NC(=O)Nc1ccc(OC(F)(F)F)cc1)C(=O)O	–	–	–	–	–	–
COc1ccc(CCN(C)C(=O)C2CC(=O)N(Cc3ccc(C)cc3)C2)cc1OC (stereo not drawn)	–	–	–	–	·	–
O=S(=O)(Nc1cc(Sc2cccc3cccnc23)c(O)c2ccccc12)c1ccc(F)cc1	–	·	·	·	–	34
Cc1ccc2cc(C)c(SCC#N)nc2c1	–	–	–	–	–	–
COc1cc(/C=C2\SC(=S)N(CC(=O)O)C2=O)ccc1OS(=O)(=O)c1ccc(C)cc1	–	–	35	–	–	–
O=C(N/N=C/c1cn(Cc2cccc(F)c2)c2ccccc12)c1cc(O)cc(O)c1	·	44	26	–	·	·
COc1ccc(C2CC(c3ccccc3)=NN2c2ccc(Cl)c(C(=O)O)c2)cc1 (stereo not drawn)	–	–	–	–	–	34
